These results are taken from PubChem BioAssay (NCATS).

Results filed as inconclusive are left out. A call without a number means that no potency is given here. Active and inactive are the calls of the source. Calls come from the whole dose curve; as a rule, active = well fitted curve in the direction sought with a large enough effect; inconclusive = small, poorly fitted or top-dose-only effect, or another doubt; inactive = no such curve, though single readings can be large; an effect the other way counts as inactive or inconclusive.

Chain of Cellular tumor antigen p53 (Homo sapiens) (P04637 whole entry, looked up): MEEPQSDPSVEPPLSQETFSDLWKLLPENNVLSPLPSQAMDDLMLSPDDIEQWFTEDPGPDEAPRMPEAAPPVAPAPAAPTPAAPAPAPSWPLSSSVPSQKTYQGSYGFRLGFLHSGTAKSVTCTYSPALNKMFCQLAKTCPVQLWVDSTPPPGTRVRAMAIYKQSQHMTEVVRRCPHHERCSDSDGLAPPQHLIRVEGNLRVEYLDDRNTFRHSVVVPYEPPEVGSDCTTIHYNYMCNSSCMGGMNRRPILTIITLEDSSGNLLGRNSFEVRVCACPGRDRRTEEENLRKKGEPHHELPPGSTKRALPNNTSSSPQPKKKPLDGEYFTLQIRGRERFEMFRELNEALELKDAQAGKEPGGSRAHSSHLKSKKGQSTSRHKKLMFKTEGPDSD

One assay has as its target Cellular tumor antigen p53 (Homo sapiens) (UniProt P04637). Briefly: Primary qHTS for small molecule compounds that upregulate eGFP-tagged delta133p53alpha (in N-terminal) cells. (AID 2060322).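 For activation: cells pre-induced with doxycycline then dosed without doxycycline.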 Note: nearly all actives have a fitted effect of over 75% in size. Note: potency is the fitted concentration of half-maximal effect. The following applies: NCI-H358 eGFP-delta133p53alpha fluorescence, 24 h; activation: stronger effect = higher value. The procedure, abridged:
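NCI-H358 cells pre-induced 24 h with 10 ng/ml doxycycline for eGFP-delta133p53alpha, plated dox-free and exposed 24 h at 37C to titrated compounds. Fixed, Hoechst-stained; gated GFP peak intensity by laser scanning cytometry, normalized to DMSO (0%) and 57.5 uM 5-azacytidine (100%).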
In general terms: qHTS replaces the single test concentration by a dilution series.
On to `CNS(=O)(=O)c1ccccc1Nc1nc(Nc2ccc(N3CCN(C)CC3)cc2OC)ncc1Br`, for which the Potency was 9.53 µM (active).
As for `CNCc1cc(-c2ccccc2F)n(S(=O)(=O)c2cccnc2)c1`, the activation is 12.5% (inactive).
The same measure, in the same setting: as for `C/C=C1\[C@H](OC2OC(COC3OC(CO)C(O)C(O)C3O)C(O)C(O)C2O)OC=C(C(=O)OC)[C@H]1CC(=O)OCCc1ccc(O)cc1` (stereo partly specified), the figure is -13% (inactive); as for `COC(=O)C1=CO[C@@H](O[C@@H]2O[C@H](CO[C@@H]3O[C@H](COC(=O)/C=C/c4ccc(O)cc4)[C@@H](O)[C@H](O)[C@H]3O)[C@@H](O)[C@H](O)[C@H]2O)[C@@H]2C(CO)=CC[C@H]12`, -3.05% (inactive).
With `C(#Cc1nc2ncccc2nc1OCCN1CCCC1)c1ccccc1`, the Potency is 6.75 µM (active).
With `COc1cc(C[C@H]2COC(=O)[C@@H]2Cc2ccc(O)c(OC)c2)ccc1O`, the activation was -18.8% (inactive).
Still for that read-out and setting: as for `C=CC1C(OC2OC(CO)C(O)C(O)C2O)OC=C(C(=O)OC)C1CC1CC(=O)CC(CCc2ccc(O)cc2)O1` (stereo unspecified), the figure is 19.6% (inactive); as for `C[C@@H]1O[C@@H](O[C@H]2[C@H](OC(=O)C34CCC(C)(C)CC3C3=CCC5C6(C)CC(O)C(O[C@@H]7O[C@H](CO)[C@@H](O)[C@H](O)[C@H]7O)C(C)(C(=O)O)C6CCC5(C)C3(CO)CC4)O[C@H](C)[C@H](O)[C@@H]2O)[C@H](O)[C@H](O)[C@H]1O[C@@H]1OC[C@@H](O)[C@H](O)[C@H]1O` (stereo partly specified), -12.5% (inactive); as for `C=C(C)Cn1c(SCC(=O)c2cccs2)nc2sc3c(c2c1=O)CCCC3`, -5.73% (inactive).
The same measure, in the same setting: in the case of `COC(=O)C1=COC(O[C@@H]2O[C@H](CO)[C@@H](O)[C@H](O)[C@H]2O)C2C(C)C(=O)CC12` (stereo partly specified) it was -1.53% (inactive); in that of `CC1CCC2C(C(=O)O)=COC(O[C@@H]3O[C@H](CO)[C@@H](O)[C@H](O)[C@H]3O)C12` (stereo partly specified), -3.57% (inactive); in that of `COc1cc(/C=C/C(=O)OC[C@H]2O[C@@H](OC3CC(C)=C(C(=O)O)C(C)(C)C3)[C@H](O)[C@@H](O)[C@@H]2O)cc(OC)c1O` (stereo partly specified), -16.8% (inactive).
With `C=C1CC[C@@H]2[C@](C)(CO)[C@H](O)CC[C@@]2(C)[C@@H]1/C=C/C1=CCOC1=O`, the activation is -12.2% (inactive).
On the same count and under the same terms, in the case of `COC(=O)C1=CO[C@@H](O[C@@H]2O[C@H](CO)[C@@H](O)[C@H](O)[C@H]2O)[C@@H]2C(CO)=CC[C@H]12` it was 0% (inactive); in that of `CC(CO[C@@H]1O[C@H](COC(=O)/C=C/c2ccc(O)c(O)c2)[C@@H](O)[C@H](O)[C@H]1O)C1(O)COC(=O)C1` (stereo partly specified), 6.87% (inactive).
Same read-out and setting: in the case of `CC(C)(O)/C=C/C1=CC(=O)[C@@](C)(O)C[C@H]1O` it was -8.4% (inactive).

The next assay concerns the target Aldehyde dehydrogenase, mitochondrial (Homo sapiens) (UniProt P05091). Briefly: qHTS for Inhibitors of the Aldehyde Dehydrogenase Family (ALDH2) Primary screen (AID 2061308). Note: nearly all actives have a fitted effect of over 55% in size. The following applies: ALDH2 enzyme inhibition qHTS, 1536-well; series mostly up to 56 µM.
In the case of `N#Cc1cnc2c(Cl)cc(NCc3cn(CCN4CCCCCC4)nn3)cc2c1Nc1ccc(F)c(Cl)c1`, the Potency entry is “inactive”.
On the same count and under the same terms, in the case of `COc1cc(C(=O)O)ccc1OC1OC(CO)C(O)C(O)C1O` (stereo unspecified) it was “inactive”.
As to `COc1cc(C(=O)OC[C@H]2O[C@@H](OC(C)(C)C(=O)O)[C@H](O)[C@@H](O)[C@@H]2O)cc(OC)c1O`, the Potency entry was “inactive”.
On to `CC1(C)CC2C=C(C(=O)O)C3COC(=O)C(O)(CO)C23C1` (stereo unspecified), for which the Potency result was “inactive”.
On the same count and under the same terms, as for `C[C@@H]1O[C@@H](O[C@H]2[C@H](O[C@H]3[C@H](O[C@H]4CC[C@@]5(C)C(CC[C@]6(C)C5CC=C5[C@@H]7CC(C)(C(=O)O)C[C@@H](O)[C@]7(C)CC[C@]56C)[C@@]4(C)CO)O[C@H](C(=O)O)[C@@H](O)[C@@H]3O)O[C@H](CO)[C@H](O)[C@@H]2O)[C@H](O)[C@H](O)[C@H]1O` (stereo partly specified), the entry is “inactive”; as for `C=C1C(=O)OC[C@@H]1C/C=C(\C)CC1CC(C)C(=O)O1` (stereo partly specified), “inactive”; as for `OC[C@H]1O[C@@H](OC/C=C/c2ccc(O)cc2)[C@H](O)[C@@H](O)[C@@H]1O`, “inactive”.
For `C=C1CC[C@@H]2[C@](C)(CO)[C@H](O)CC[C@@]2(C)[C@@H]1CC(O)C1=CCOC1=O` (stereo partly specified), the Potency entry was “inactive”.
Same read-out and setting: as for `CC(C)(O)C1OC1C1=CC(=O)C2(C)OC2C1O` (stereo unspecified), the entry is “inactive”.
With `C[C@@H]1O[C@@H](O[C@H]2[C@H](O[C@H]3CC[C@@]4(C)C(CC[C@]5(C)C4CC=C4[C@@H]6CC(C)(C)CC[C@]6(C(=O)O[C@@H]6OC[C@H](O)[C@H](O)[C@H]6O[C@@H]6O[C@@H](C)[C@H](O[C@@H]7O[C@H](CO)[C@@H](O)[C@H](O)[C@H]7O)[C@H](O)[C@H]6O)[C@H](O)C[C@]45C)C3(C)C)O[C@H](CO)[C@@H](O[C@@H]3OC[C@@H](O)[C@H](O)[C@H]3O)[C@@H]2O)[C@H](O)[C@H](O)[C@H]1O` (stereo partly specified), the activity change, negative = inhibition was -18.4% [at 11.2 µM] (inactive).
For `C=C1CCC2C(C)(COC3OC(COC(=O)CC(=O)O)C(O)C(O)C3O)CCCC2(C)C1CCC1=CCOC1=O` (stereo unspecified), the Potency entry is “inactive”.
As for `C=C1CC2OC(=O)C(=C)C2C(O)/C=C(\C)CCC1O` (stereo unspecified), the Potency result was “inactive”.
For the compound `O=C(/C=C/c1ccc(O)c(O)c1)OC[C@H]1O[C@@H](OC2CCCCC2O)[C@H](O)[C@@H](O)[C@@H]1O` (stereo partly specified), the Potency entry was “inactive”.
On the same count and under the same terms, in the case of `CC/C=C\C(O)C(O)C1=C(C)C(=O)C2(O1)C(=O)NC(OC)(C(=O)c1ccccc1)C2O` (stereo unspecified) it was “inactive”.
The same measure, in the same setting: as for `COc1cc(/C=C/C(=O)OC(C)(C)C(OC2OC(CO)C(O)C(O)C2O)C(=O)OCc2ccc(OC3OC(CO)C(O)C(O)C3O)cc2)ccc1O` (stereo unspecified), the entry is “inactive”; as for `COc1cc(/C=C/C(=O)O[C@H]2[C@H](O)[C@@H](CO)O[C@@]2(CO)O[C@H]2O[C@H](CO)[C@@H](O)[C@H](O)[C@H]2O)ccc1O`, “inactive”.
For `COc1cc(/C=N\NC(=O)c2ccc3c(c2)OCO3)ccc1OCc1ccccc1`, the Potency entry was “inactive”.
The same measure, in the same setting: in the case of `O=C(/C=C/c1ccc(O)c(O)c1)O[C@H]1[C@@H]2C=CO[C@@H](O[C@@H]3O[C@H](CO)[C@@H](O)[C@H](O)[C@H]3O)[C@@H]2[C@@]2(CO)O[C@@H]12` it was “inactive”; in that of `C[C@@H]1O[C@@H](O[C@H]2[C@H](O)[C@@H](O)[C@H](OC(=O)[C@]34CCC(C)(C)C[C@H]3C3=CCC5[C@@]6(C)CC[C@H](O[C@@H]7O[C@H](C(=O)O)[C@@H](O)[C@H](O)[C@H]7O)C(C)(C)C6CC[C@@]5(C)[C@]3(C)CC4)O[C@@H]2CO)[C@H](O)[C@H](O)[C@H]1O` (stereo partly specified), “inactive”.
As for `O=C(/C=C/N1C[C@@H]2C[C@@H]1CN2c1ccccn1)c1ccccc1O`, the Potency entry is “inactive”.
Regarding `COc1cc(/C=C/C(=O)O[C@H]2[C@H](O)[C@@H](CO)O[C@@]2(CO)O[C@H]2O[C@H](CO)[C@@H](O)[C@H](O)[C@H]2O)cc(OC)c1O`, the Potency entry was “inactive”.
Same read-out and setting: in the case of `CC(=O)N1CCc2ccc(O)c(OC3OC(COC4OCC(O)(CO)C4O)C(O)C(O)C3O)c2C1Cc1ccc(O)cc1` (stereo unspecified) it was “inactive”.
The same measure, in the same setting: in the case of `COc1c2cc(c(O[C@@H]3O[C@H](CO)[C@@H](O)[C@H](O)[C@H]3O)c1OC)CCCCC(O)CCc1ccc(O)c-2c1` (stereo partly specified) it was “inactive”; in that of `Nc1nc2c(cnn2CCCc2ccc(O)cc2)c2nc(-c3ccco3)nn12`, “inactive”; in that of `CNS(=O)(=O)c1ccccc1Nc1nc(Nc2ccc(N3CCN(C)CC3)cc2OC)ncc1Br`, “inactive”.
The same measure, in the same setting: in the case of `CNCc1cc(-c2ccccc2F)n(S(=O)(=O)c2cccnc2)c1` it was “inactive”; in that of `C/C=C1\[C@H](OC2OC(COC3OC(CO)C(O)C(O)C3O)C(O)C(O)C2O)OC=C(C(=O)OC)[C@H]1CC(=O)OCCc1ccc(O)cc1` (stereo partly specified), “inactive”.
In the case of `COC(=O)C1=CO[C@@H](O[C@@H]2O[C@H](CO[C@@H]3O[C@H](COC(=O)/C=C/c4ccc(O)cc4)[C@@H](O)[C@H](O)[C@H]3O)[C@@H](O)[C@H](O)[C@H]2O)[C@@H]2C(CO)=CC[C@H]12`, the Potency entry is “inactive”.
Still for that read-out and setting: in the case of `C(#Cc1nc2ncccc2nc1OCCN1CCCC1)c1ccccc1` it was “inactive”.
Regarding `COc1cc(C[C@H]2COC(=O)[C@@H]2Cc2ccc(O)c(OC)c2)ccc1O`, the Potency entry was “inactive”.
As for `C=CC1C(OC2OC(CO)C(O)C(O)C2O)OC=C(C(=O)OC)C1CC1CC(=O)CC(CCc2ccc(O)cc2)O1` (stereo unspecified), the Potency entry was “inactive”.
Still for that read-out and setting: as for `C[C@@H]1O[C@@H](O[C@H]2[C@H](OC(=O)C34CCC(C)(C)CC3C3=CCC5C6(C)CC(O)C(O[C@@H]7O[C@H](CO)[C@@H](O)[C@H](O)[C@H]7O)C(C)(C(=O)O)C6CCC5(C)C3(CO)CC4)O[C@H](C)[C@H](O)[C@@H]2O)[C@H](O)[C@H](O)[C@H]1O[C@@H]1OC[C@@H](O)[C@H](O)[C@H]1O` (stereo partly specified), the entry is “inactive”.
On to `C=C(C)Cn1c(SCC(=O)c2cccs2)nc2sc3c(c2c1=O)CCCC3`, for which the Potency result is “inactive”.
Take `COC(=O)C1=COC(O[C@@H]2O[C@H](CO)[C@@H](O)[C@H](O)[C@H]2O)C2C(C)C(=O)CC12` (stereo partly specified): the Potency result was “inactive”.
Still for that read-out and setting: as for `CC1CCC2C(C(=O)O)=COC(O[C@@H]3O[C@H](CO)[C@@H](O)[C@H](O)[C@H]3O)C12` (stereo partly specified), the entry is “inactive”; as for `COc1cc(/C=C/C(=O)OC[C@H]2O[C@@H](OC3CC(C)=C(C(=O)O)C(C)(C)C3)[C@H](O)[C@@H](O)[C@@H]2O)cc(OC)c1O` (stereo partly specified), “inactive”.
Still for that read-out and setting: as for `C=C1CC[C@@H]2[C@](C)(CO)[C@H](O)CC[C@@]2(C)[C@@H]1/C=C/C1=CCOC1=O`, the entry is “inactive”.
On the same count and under the same terms, in the case of `COC(=O)C1=CO[C@@H](O[C@@H]2O[C@H](CO)[C@@H](O)[C@H](O)[C@H]2O)[C@@H]2C(CO)=CC[C@H]12` it was “inactive”; in that of `CC(CO[C@@H]1O[C@H](COC(=O)/C=C/c2ccc(O)c(O)c2)[C@@H](O)[C@H](O)[C@H]1O)C1(O)COC(=O)C1` (stereo partly specified), “inactive”.
With `CC(C)(O)/C=C/C1=CC(=O)[C@@](C)(O)C[C@H]1O`, the Potency result was “inactive”.
